# Screening results: PubChem BioAssay, Sanford-Burnham Center for Chemical Genomics
# Mac1 fbg enh – increases human CD11b/CD18 adhesion to fibrinogen. P05107+P11215. K562 CD11b/CD18 adhesion to fibrinogen, ATPlite luminescence. activation, % at 10 µM. actives 0.07% (n = 93,000);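 active means 10 µM primary screen giving 50% or more activity, confirmed by 40% or more on retest at that dose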
# Target sequence (P05107 whole entry, looked up, other chains not shown): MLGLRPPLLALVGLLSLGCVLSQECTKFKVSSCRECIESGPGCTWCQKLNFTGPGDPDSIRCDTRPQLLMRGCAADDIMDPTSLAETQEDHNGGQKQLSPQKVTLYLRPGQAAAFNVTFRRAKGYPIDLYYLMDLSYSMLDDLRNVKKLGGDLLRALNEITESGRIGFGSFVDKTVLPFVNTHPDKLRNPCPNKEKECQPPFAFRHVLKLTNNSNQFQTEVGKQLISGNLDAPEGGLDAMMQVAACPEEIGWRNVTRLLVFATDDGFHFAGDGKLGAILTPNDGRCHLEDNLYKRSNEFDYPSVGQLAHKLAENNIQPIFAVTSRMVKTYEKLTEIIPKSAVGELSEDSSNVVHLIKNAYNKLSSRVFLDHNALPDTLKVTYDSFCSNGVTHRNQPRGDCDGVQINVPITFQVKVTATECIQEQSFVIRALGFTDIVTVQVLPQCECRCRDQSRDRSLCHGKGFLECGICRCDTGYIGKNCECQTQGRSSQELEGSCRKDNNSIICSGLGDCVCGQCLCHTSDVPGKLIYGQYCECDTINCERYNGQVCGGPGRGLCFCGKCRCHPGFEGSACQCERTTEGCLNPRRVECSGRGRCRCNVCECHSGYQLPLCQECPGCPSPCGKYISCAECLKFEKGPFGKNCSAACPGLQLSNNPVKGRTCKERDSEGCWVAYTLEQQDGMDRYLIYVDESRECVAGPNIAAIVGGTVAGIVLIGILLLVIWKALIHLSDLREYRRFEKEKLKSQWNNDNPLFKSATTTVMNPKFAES
# CYP2C19 inhib – blocks human cytochrome P450 2C19 | CYP2C19 Supersomes, luciferin-H EGE luminescence, 30 min | inhibition, % at 5 µM | actives 21% (n = 96,000);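 active means CYP2C19 inhibition above a set limit at 5 µM in the primary screen, cut at about 50% in these data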;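 further: plate controls were negative control wells for no effect and 2.5 mM tranylcypromine positive control for full effect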
# CYP2C19 activ – cytochrome P450 2C19 (human) activation | P33261 | recombinant CYP2C19, luciferin-H EGE luminescence; stronger effect = higher value; 0 = fully inhibited enzyme, 1 = untreated enzyme | activation factor at 5 µM | 96,000 tested, under 10 active;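 active means activation factor of at least 2 at 5 µM in the primary screen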;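 further: 0 = wells with 2.5 mM tranylcypromine and 1 = vehicle-only wells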
# CYP2C9 inh – inhibitors of human CYP2C9; P11712; CYP2C9 Supersomes, luciferin-H conversion, luminescence; inhibition, % at 5 µM; actives 20% (n = 96,000); AID 777;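 active means blocking of liver enzyme CYP2C9 beyond about 50% at 5 µM, limit read from the data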
# CD11b adhes inh – blocks human CD11b/CD18 adhesion to fibrinogen | P05107+P11215 | K562 CD11b/CD18 adhesion to fibrinogen, ATPlite luminescence; Mn2+ added to activate the integrin | inhibition, % at 10 µM | actives 0.54% (n = 93,000);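 active means primary inhibition of 50% or more at 10 µM, then 40% or more on retest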
# CYP2C9 activ – increases human cytochrome P450 2C9 activity. P11712. recombinant CYP2C9, luciferin-H conversion, luminescence; stronger effect = higher value; factor 1 = untreated enzyme, 0 = blocked. activation factor at 5 µM. actives 1.4% (n = 96,000);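 active means activation factor of 2 or more for CYP2C9 at a 5 µM dose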;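 further: 0 = sulfaphenazole-blocked wells and 1 = vehicle-only wells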
# * marks the source's active call; other numbers are inactive results; / = no result shown. Sampled rows, rich in hits. Any-hit rate of the full collection: about 28%.
SMILES,Mac1 fbg enh,CYP2C19 inhib,CYP2C19 activ,CYP2C9 inh,CD11b adhes inh,CYP2C9 activ
CCCc1nc(SCC(=O)N2CCc3ccccc3C2)c2ccccc2n1,/,57.1*,0.4,78.5*,/,0.2
Cc1nc2cc(CC(=O)O)ccc2o1,/,-8.0,1.1,-4.8,/,1
O=C(CCn1nnc2ccccc21)Nc1nnc(Cc2ccc(F)cc2)s1,2.8,11.2,0.9,9.8,-9.0,0.9
CC(C)(C)n1nnnc1C(c1ccncc1)N1CCCCCC1 (stereo unspecified),2.6,83.1*,0.2,73.4*,-11.6,0.3
O=C(NC(NC(=S)Nc1ccc(Cl)c(Cl)c1)C(Cl)(Cl)Cl)c1ccco1 (stereo unspecified),/,72.2*,0.3,99.7*,/,0
Cc1cc(C(=O)CSc2nc3ccccc3c(=O)n2C)c(C)n1Cc1ccc2c(c1)OCO2,-7.4,76.2*,0.2,84.7*,98.0,0.2
O=C(Cc1nc2ccccc2[nH]1)NCc1ccco1,-3.3,18.1,0.8,7.7,-0.2,0.9
COc1ccc(NC(=O)/C(C#N)=C\C=C\c2ccco2)cc1,2.6,/,/,/,15.8,/
CN1CCN(Cc2c(O)ccc3c(-c4ccccc4)cc(=O)oc23)CC1,1.1,53.5*,0.5,19.3,-14.3,0.8
COCCNC(=O)CSc1ncnc2sccc12,/,-7.3,1.1,4.3,/,1
Cc1ccc(S(=O)(=O)C(C)C(=O)c2ccc3c(c2)OCCO3)cc1 (stereo unspecified),0.3,87.4*,0.1,-12.7,-28.2,1.1
CCOc1ccc(OCC)c(S(=O)(=O)N2CCC(C)CC2)c1,4.7,59.7*,0.4,33.8,-12.3,0.7
CCn1c(C(O)c2cccc(OC)c2OC)nc2ccccc21 (stereo unspecified),2.5,87.1*,0.1,26.8,-26.3,0.7
CC(=O)c1cccc(S(=O)(=O)NCC(c2ccco2)N2CCCCC2)c1 (stereo unspecified),0.7,75.3*,0.2,8.7,28.2,0.9
CCn1c(SCC(=O)Nc2nccs2)nnc1-c1ccc(S(=O)(=O)N2CCCCC2)cc1,0.3,17.8,0.8,45.5,-9.9,0.5
CCOC(=O)C1CCCCN1Cc1cccc(C(F)(F)F)c1 (stereo unspecified),1.2,16.6,0.8,17.8,-9.8,0.8
CCOC(=O)c1[nH]c2ccccc2c1NC(=O)Nc1ccc(OC)cc1,9.6,48.1,0.5,27.0,-5.8,0.7
Cc1cc(N=Cc2c(O)n(-c3ccc4c(c3)OCO4)c(=O)c3ccccc23)ccn1,8.4,55.1*,0.4,60.5*,12.6,0.4
Cc1noc(C)c1COc1cccc(C(=O)NCc2ccccc2Cl)c1,3.4,58.1*,0.4,53.2*,-18.2,0.5
COc1cc(C(=O)OCC(=O)c2cc(C)n(C)c2C)cc(OC)c1OC,-3.7,58.5*,0.4,-148.1,11.8,2.5*
CCOc1ccc(NC(=O)CN2C(=O)C3CC=CCC3C2=O)cc1 (stereo unspecified),-3.4,-22.5,1.2,-13.0,-2.9,1.1
Cc1cccc(C2Nc3ccccc3C(=O)N2c2ccccc2)n1 (stereo unspecified),2.9,70.8*,0.3,69.5*,-9.7,0.3
CCCCOCCCNS(=O)(=O)c1ccccc1,4.8,43.7,0.6,13.1,1.8,0.9
Cc1ccc(-c2noc(CSc3nnc(-c4ccncc4)n3-c3ccc(C)cc3)n2)cc1,/,85.9*,0.1,84.2*,/,0.2
COC(=O)c1cc(COc2ccc3c(c2)oc(=O)c2ccccc23)c(C)o1,/,51.9*,0.5,49.4,/,0.5
O=C(CN1C(=O)CNC1=O)Nc1cccc(C(F)(F)F)c1,-3.5,-3.1,1,-3.1,-20.6,1
Cn1c(=O)[nH]c(=O)c2c1nc(N1CCN(Cc3ccccc3)CC1)n2CCSc1ncccn1,-3.2,75.4*,0.2,49.6,-8.3,0.5
Brc1cccc(/C=N\n2cnnc2)c1,4.4,38.0,0.6,8.1,-0.4,0.9
Cc1ccc(NC(=O)CSC2=C(C#N)C(c3ccco3)C3=C(CCCC3=O)N2)cc1 (stereo unspecified),-6.4,17.8,0.8,43.3,-6.1,0.6
C=CCn1c(SCC(=O)Nc2cccc3ccccc23)nnc1-c1cnccn1,/,55.4*,0.4,43.1,/,0.6
